Usually Inhibition stands for the drop in the measured response relative to a control, in per cent. Low values mean a response near the control, high ones a response far below the control.

In the assay the test system is Plasmodium falciparum. The experiment in a line: GSK_TCMDC: Inhibition of Plasmodium falciparum 3D7 in whole red blood cells, using parasite LDH activity as an index of growth. Test compounds present at 2uM. The class given is functional.
`COc1ccc(NC(=O)Nc2cc(C)nc3cccnc23)cc1Cn1ccnc1` came in with an Inhibition of 100%.

For the compound `Cc1ccnc(NC(c2cccc(Cl)c2Cl)c2ccc3cccnc3c2O)c1` (stereo not given), the Inhibition is 86%.

`Cl.NC1CCN(Cc2cccc(-c3ccc(-c4nc5cc(C(F)(F)F)ccc5[nH]4)cc3)c2)C1` (stereo not given) returned an Inhibition of 99%.

`O=C(Nc1cccc(C(F)(F)F)c1)c1ccc(S(=O)(=O)NCC2CCCN(CC3CCCCC3)C2)cc1.O=C(O)C(F)(F)F` (stereo not given) showed an Inhibition of 95%.

As for `Cl.N#Cc1ccc2c(c1)CCN(CCC1CCC(NC(=O)c3ccc(-c4ccccn4)s3)CC1)CC2` (stereo not given), the Inhibition is reported as 92%.

With `COc1cc(NC2=NS(=O)(=O)c3cc(Cl)ccc3N2C)cc(OC)c1OC.O=C(O)C(F)(F)F`, the Inhibition stood at 100%.

As to `FC(F)(F)c1cccc(CNCC2CCN(Cc3ccc4c(c3)OCO4)CC2)c1.O=C(O)C(F)(F)F`, the Inhibition came to 100%.

Compound `CCOc1ccccc1C1CCN(CCCCNC(=O)c2ccc(NC(=O)c3ccc(Cl)cc3)cc2)CC1` displayed an Inhibition of 95%.

As for `COc1cc2nccc(Nc3ccc(OCc4ccccc4)cc3)c2cc1OC`, the Inhibition is recorded as 100%.

As to `OC(CNCc1ccccc1OCc1ccccc1)c1cc(Br)cs1` (stereo not given), the Inhibition was 97%.

`COc1ccc(CNC2CCN(C)CC2)cc1-c1ccc(S(=O)(=O)NCCN2CCCC2)s1.O=C(O)C(F)(F)F` registered an Inhibition of 90%.

On to `O=C(NCCCCN1CCN(c2ccc3c(c2)CCC3)CC1)c1ccc(NC(=O)c2ccc(Cl)cc2)cc1`, for which the Inhibition is given as 98%.

Regarding `O=C(Cc1ccc[n+]([O-])c1)Nc1ccc(-c2cccc(-c3nc4cc(C(F)(F)F)ccc4[nH]3)c2)cc1`, the Inhibition is 92%.

The compound `Cc1ccc(/C=C/C(=O)NC2CCC(N3CCC(c4ccccc4C)CC3)CC2)cc1C` (stereo not given) came in with an Inhibition of 100%.

In the case of `CN(C)CC(O)COc1ccc(Nc2ncc([N+](=O)[O-])c(Nc3ccccc3O)n2)cc1.O=C(O)C(F)(F)F` (stereo not given), the Inhibition is on record as 100%.

On to `Cc1[nH]c(C)c([N+](=O)[O-])c(=O)c1-c1ccc(Oc2ccccc2)cc1`, for which the Inhibition is recorded as 98%.

In turn, `CCCC(C)Nc1nc(C)cc(N[C@@H](Cc2ccccc2)C(=O)NCCc2ccccc2)n1.O=C(O)C(F)(F)F` (stereo not given in full) had an Inhibition of 97%.

In turn, `Cc1cccc2nc(-c3ccc(-c4ccc(NC(=O)Nc5ccsc5)cc4)s3)[nH]c12` returned an Inhibition of 100%.

Turning to `CS(=O)(=O)Cc1ccc(Nc2nccc(-c3c(-c4cccc(NC(=O)C5CCCCC5)c4)nn4ncccc34)n2)cc1`, the Inhibition is listed as 98%.

Consider `CN1CCN(CCCN(Cc2cccc(-c3cccc(CNC4CCCC4)c3)c2)C(=O)CCC2CCCC2)CC1.O=C(O)C(F)(F)F`, for which the Inhibition worked out at 100%.

The compound `CC1(C)N=C(N)N=C(N)N1c1ccc([N+](=O)[O-])cc1.Cl` returned an Inhibition of 93%.

Compound `CCNc1cc(C(=O)N[C@@H](Cc2ccccc2)[C@H](O)CNC2CCCCC2)cc(N2CCCCS2(=O)=O)c1` displayed an Inhibition of 99%.

The compound `FC(F)(F)CNc1nc(Nc2ccc3ncccc3c2)nc2[nH]ccc12.O=C(O)C(F)(F)F` returned an Inhibition of 87%.

As to `Cc1cc(O)c(CN(C)Cc2ccc3c(c2)OCO3)cc1C(C)C`, the Inhibition is on record as 98%.

For `COc1ccc(NC(=O)[C@H](Cc2ccccc2)Nc2cc(C)nc(NCCc3ccccc3)n2)cc1.O=C(O)C(F)(F)F`, the Inhibition amounted to 98%.

`Cc1c(C(=O)N2CCCC(C(F)(F)F)C2)sc2cccc(F)c12` (stereo not given): the Inhibition is on record as 99%.

`O=C(O)C(F)(F)F.c1cc(-c2ccc(CNC3CC3)cc2)cc(-c2nc3ccccc3[nH]2)c1`: the Inhibition is reported as 96%.

`Cc1cccc2nc(-c3cccc(-c4cccc(CNCCCN5CCCC5=O)c4)c3)[nH]c12.O=C(O)C(F)(F)F`: the Inhibition came out at 100%.

Take `COc1cc2c(cc1OC)CC(NCCCCCCNCCc1ccc(Cl)cc1)CC2.Cl` (stereo not given): the Inhibition stood at 98%.

As for `Cc1ncccc1-c1cccc2c(NC(=O)Nc3ccc4nccc(N5CCN(C)CC5)c4c3)cccc12.Cl`, the Inhibition is 100%.

`CC(=O)c1cccc2cc(C(=O)NC3CCC(CCN4CCc5ccc(C#N)cc5C4)CC3)[nH]c12.Cl` (stereo not given) registered an Inhibition of 100%.

`COc1ccc2nccc([C@@H](O)CN3CCC(NCc4nc5c([N+](=O)[O-])cccc5[nH]4)CC3)c2c1.O=C(O)C(=O)O`: the Inhibition was determined as 100%.

Take `COc1ccc(NC(=O)c2ccc(-c3cc(NC(=O)c4ccnc(N5CCCC5)c4)ccc3C)s2)cc1N1CCN(C)CC1.O=C(O)C(F)(F)F`: the Inhibition came to 100%.

Consider `Cc1nc(N)nc(N)c1-c1ccc(Cl)c(Cl)c1` [METOPRINE], for which the Inhibition is given as 95%.

In the case of `CN1CCN(CCCN(C(=O)Nc2cc(C(F)(F)F)cc(C(F)(F)F)c2)c2ccccc2Cc2ccccc2)CC1`, the Inhibition stood at 89%.

For the origin of these results see ChEMBL document CHEMBL1157539, “Thousands of chemical starting points for antimalarial lead identification” (Nature, 2010).
